MCF10A rerep: A quantitative high throughput screen for small molecules that induce DNA re-replication in MCF 10a normal breast cells. MCF 10A DNA re-replication, Hoechst nuclear intensity, 48 h. Potency, µM (highest dose often 46.1 µM), actives largely listed as activators. hit rate 2.9% among 350,000. AID 624296, 2012; note: nearly all actives have a fitted effect of over 50% in size
RORg inh: qHTS for inhibitors of ROR gamma transcriptional activity. Nuclear receptor ROR-gamma (Mus musculus), P51450. Drosophila S2 Gal4-RORgamma UAS-luciferase reporter, 20 h. Potency, µM (doses to about 53.6 µM), actives largely listed as inhibitors. hit rate 5.4% among 310,000. AID 2551, 2010; note: nearly all actives have a fitted effect of over 60% in size
Target sequence (P51450 whole entry, looked up, the tested form may be a part): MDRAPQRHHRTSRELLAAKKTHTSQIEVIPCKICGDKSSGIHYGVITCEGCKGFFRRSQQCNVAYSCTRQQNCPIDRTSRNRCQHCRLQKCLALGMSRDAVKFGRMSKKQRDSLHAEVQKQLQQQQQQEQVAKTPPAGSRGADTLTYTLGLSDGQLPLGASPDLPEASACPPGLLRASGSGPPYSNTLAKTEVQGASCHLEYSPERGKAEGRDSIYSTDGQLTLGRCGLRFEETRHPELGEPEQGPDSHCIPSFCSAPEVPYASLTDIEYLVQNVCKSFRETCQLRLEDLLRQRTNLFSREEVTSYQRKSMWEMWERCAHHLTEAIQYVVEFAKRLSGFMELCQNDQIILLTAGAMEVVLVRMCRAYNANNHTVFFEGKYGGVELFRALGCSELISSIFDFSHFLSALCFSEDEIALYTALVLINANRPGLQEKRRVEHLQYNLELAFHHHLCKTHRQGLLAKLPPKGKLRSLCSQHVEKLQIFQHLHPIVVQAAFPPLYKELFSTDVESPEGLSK
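Luciferase reporter read in Schneider cells carrying Gal4-RORγ (mouse) and UAS-Photinus luciferase; cells given compound 1 h before 700 uM copper sulfate induction, then incubated 20 h at ambient temperature.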
SW480 rereplic: A quantitative high throughput screen for small molecules that induce DNA re-replication in SW480 colon adenocarcinoma cells. SW480 DNA re-replication, Hoechst DNA content imaging, 48 h. Potency, µM (highest dose often 46.1 µM), most hits filed as activators. hit rate 1.8% among 340,000; note: nearly all actives have a fitted effect of over 55% in size
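Compounds, transferred as 23 nL by pin tool, were incubated with cells for 48 hr; DNA content per nucleus was then quantified by Hoechst staining and fluorescence plate imaging.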
IL-1B inflam inh: qHTS for Inhibitors of Inflammasome Signaling: IL-1-beta AlphaLISA Primary Screen; AID 743279, 2014; activity change, % at 57.5 µM; THP-1 LPS/ATP IL-1B secretion, AlphaLISA, 16 h; hits give low values; hit rate 4.7% among 360,000; in the data active = activity change below about -50%; inconclusive = mostly about -30% to -49%
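Secreted IL-1B measured by AlphaLISA bead assay after 16 h compound exposure of THP-1 cells; compounds (final up to 57.5 uM) added 1 h before LPS (250 ng/mL) and ATP (1.25 mM) stimulation; lower signal means less secretion.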
VP16 counter: VP16 counterscreen qHTS for inhibitors of ROR gamma transcriptional activity. Drosophila S2 Gal4-VP16 UAS-luciferase, luminescence, 20 h. Potency, µM (highest dose often 53.6 µM), most hits filed as inhibitors. hit rate 3.5% among 310,000;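 note: Gal4-VP16 expression switched on by copper sulfate through the metallothionein promoter; nearly all actives have a fitted effect of over 50% in size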
Each line names hits and unclear results; the compound was inactive in the other large screens. An excerpt weighted towards active compounds, which were near 11% of everything screened. Unless noted, calls come from the whole dose curve; as a rule, active = well fitted curve in the direction sought with a large enough effect; inconclusive = small, poorly fitted or top-dose-only effect, or another doubt; inactive = no such curve, though single readings can be large; an effect the other way counts as inactive or inconclusive.

CCC[n+]1cn(/C(C(=S)Nc2cccc(Cl)c2C)=C(/[O-])c2ccc(OC)c(OC)c2)c2ccccc21	RORg inh 14.1µM, VP16 counter inconclusive
CCc1c(-c2ccccc2OC)ncn1Cc1cccc(-c2ccccc2)c1	IL-1B inflam inh -53 (no result: MCF10A rerep, RORg inh, SW480 rereplic, VP16 counter)
N#Cc1ccccc1-c1ccc2ncnc(NCc3cccs3)c2c1	RORg inh inconclusive (no result: MCF10A rerep, SW480 rereplic, IL-1B inflam inh)
Cc1cccc(NC(=O)c2nc[nH]c2C(=O)N[C@@H](CC(C)C)C(=O)OCc2ccccc2)c1	MCF10A rerep inconclusive, RORg inh 3.5µM, SW480 rereplic inconclusive, VP16 counter 10µM
O=C(Nc1cccc([N+](=O)[O-])c1)ONC1=NCCCCC1	none
CCOC(=O)C(=O)N(C)c1c(CC)nc2c(OCc3cc(Cl)cc(Cl)c3)cccn12	none (no result: MCF10A rerep, RORg inh, SW480 rereplic, VP16 counter)
COc1cc(CNC(=O)Nc2nnc([C@H]3C[C@H](O)[C@@H](CO)O3)s2)cc(OC)c1OC	none (no result: MCF10A rerep, RORg inh, SW480 rereplic, VP16 counter)
COc1ccc(CCNC(=O)/C=C/c2ccc3ccccc3n2)cc1OC	MCF10A rerep 16.4µM, SW480 rereplic 20.6µM, IL-1B inflam inh -102.7
COC(=O)COc1cccc(NC(=O)c2cc(OC)cc(OC)c2)c1	IL-1B inflam inh -99.7
CCOC(=O)C1=C(CSc2nc(-c3ccccc3)ccc2C#N)OC(N)=C(C#N)C1c1ccccc1 (centres undefined)	MCF10A rerep inconclusive, SW480 rereplic 15µM
CCCn1nnnc1NCc1ccccc1OCc1ccc(F)cc1	MCF10A rerep 23µM, SW480 rereplic inconclusive
COc1ccc(NC(=S)NCc2cccnc2)cc1	none
COc1ccc([C@H]2CC(=O)C[C@@H](CCn3cc(-c4ccncc4)nn3)O2)cc1	none (no result: MCF10A rerep, RORg inh, SW480 rereplic, VP16 counter)
N#C/C(=C\c1ccc(N2CCOCC2)o1)C(=O)Nc1ccc(O)cc1	MCF10A rerep inconclusive, SW480 rereplic inconclusive, IL-1B inflam inh -55.3
CCOC(=O)c1ccc(NC(=S)NCc2ccccc2)cc1	MCF10A rerep inconclusive, RORg inh 14.1µM, VP16 counter inconclusive
CCOC(=O)C1(Cc2cccc(F)c2)CCN(Cc2cnc(C)s2)CC1	none
Nc1ncnc2c1ccn2[C@H]1CN(Cc2ccc(Cl)cc2)C[C@@H](CO)O1	none (no result: MCF10A rerep, RORg inh, SW480 rereplic, VP16 counter)
O=C(O)c1ccc(NS(=O)(=O)c2ccc(Cl)c(C(=O)Nc3ccccc3[N+](=O)[O-])c2)cc1	none
Nc1c(N(CCC2=CCCCC2)C(=O)Cc2ccccc2F)c(=O)[nH]c(=O)n1Cc1ccccc1	none (no result: RORg inh, VP16 counter)
CC(C)n1cc(/C=N/Nc2ccc(C(=O)O)cc2)c2ccccc21	RORg inh 0.032µM, VP16 counter 0.32µM
Cc1cccc(C)c1NC(=S)N/N=C/c1c(Cl)cccc1Cl	RORg inh 0.5µM, VP16 counter 2.5µM
CN(C)C(=O)CCc1ccc2c3c([nH]c2c1)[C@]1(CCc2ccccc2)[C@@H](C(=O)N2CCCCC2)C[C@H](CC(=O)NCc2ccco2)C(=O)N1CC3	none (no result: RORg inh, VP16 counter)
O=C(C[C@@H]1C/C=C/CC[C@H](Cc2ccc(F)cc2)C(=O)OCCNC1=O)N[C@H](CO)Cc1ccccc1	none (no result: RORg inh, VP16 counter)
Cc1cccc(OCCC(=O)OC(C)C(=O)Nc2ccc(Cl)cn2)c1 (centres undefined)	none (no result: RORg inh, VP16 counter)
Cc1ccc(C(=O)N2CCN(Cc3ccc4c(c3)OCO4)CC2)c(Cl)c1	IL-1B inflam inh -59
COc1ccccc1-n1c(N)c(C(=O)NCC2CCCO2)c2nc3ccccc3nc21 (centres undefined)	MCF10A rerep inconclusive, SW480 rereplic 11µM, IL-1B inflam inh inconclusive
OC1c2c(F)cccc2N=C2CCCCN21 (centres undefined)	none (no result: MCF10A rerep, RORg inh, SW480 rereplic, VP16 counter)
CC(C)(C)c1ccc(CC(=O)N2CCC2(C)C(=O)NS(=O)(=O)c2ccc(Cl)s2)cc1 (centres undefined)	none (no result: MCF10A rerep, RORg inh, SW480 rereplic, VP16 counter)
CCOC(=O)C1=C(Cc2ccc(OC)cc2)C(=O)c2ccccc2C1=O	RORg inh 10µM, SW480 rereplic 6.5µM, IL-1B inflam inh -82, VP16 counter inconclusive
COc1ccc(-c2cc(NC(C)=O)c3ncc(-c4ccc(OC)c(OC)c4)n3c2)c(OC)c1	IL-1B inflam inh -59.1 (no result: MCF10A rerep, RORg inh, SW480 rereplic, VP16 counter)
O=C1Cc2ccccc2Sc2c(OCCN3CCCCC3)cccc21	MCF10A rerep inconclusive, SW480 rereplic inconclusive, IL-1B inflam inh -72
Cc1cccc(C2NC(=O)c3ccccc3N2)c1 (centres undefined)	MCF10A rerep 14.6µM, SW480 rereplic 16.4µM (no result: RORg inh, VP16 counter)
CCOc1cc(Br)cc(/C=C2\SC(=Nc3ccccc3)NC2=O)c1O	MCF10A rerep 8.2µM, RORg inh inconclusive, VP16 counter inconclusive
COc1ccccc1N1C(=O)C2C3C=CC(C3)C2(C)C1=O (centres undefined)	none
COc1ccc(OC)c(C2C(C(=O)c3ccccc3)=C(C)Nc3nc4ccccc4n32)c1 (centres undefined)	RORg inh 7.1µM
COc1ccc(C(C)(C)C)cc1NC(=O)c1ccc2ncsc2c1	RORg inh inconclusive, IL-1B inflam inh -51
COc1ccc(/C=C/c2cc(O)cc(OC3OC(CO)C(O)C(O)C3O)c2)cc1 (centres undefined)	SW480 rereplic 0.184µM (no result: RORg inh, VP16 counter)
COc1cc(/C=C/C(=O)NC(C)(C)C)ccc1OCc1ccccc1	RORg inh inconclusive
O=C(c1ccccc1)N1CCN(Cc2ccc3c(c2)OCO3)CC1	none
O=C(CC(SCCO)c1ccc2c(c1)OCO2)c1ccco1 (centres undefined)	MCF10A rerep inconclusive, RORg inh inconclusive, IL-1B inflam inh -56.4, VP16 counter inconclusive
CCN(c1ccccc1)S(=O)(=O)c1ccc(Cl)c(NC(=O)COC(=O)c2cc(O)c3ccccc3c2O)c1	RORg inh 10µM, VP16 counter 13µM (no result: MCF10A rerep, SW480 rereplic, IL-1B inflam inh)
CC1OC(CC(=O)O)CC2=C1C(=O)c1c(O)cccc1C2=O (centres undefined)	MCF10A rerep inconclusive, SW480 rereplic inconclusive, IL-1B inflam inh -98 (no result: RORg inh, VP16 counter)
FC(F)Oc1ccc(NC(=S)NCc2nc3ccccc3[nH]2)cc1	none
C(=C1c2ccccc2-c2ccccc21)c1ccncc1	MCF10A rerep inconclusive, SW480 rereplic inconclusive, IL-1B inflam inh -78 (no result: RORg inh, VP16 counter)
CC(=O)N1CCN(S(=O)(=O)c2cccc(C(=O)NNC(=O)COc3ccc(F)cc3)c2)CC1	none (no result: RORg inh, VP16 counter)
COCC(=O)N1C[C@H]2CON(C)[C@H]2C[C@H]1c1cccc(-c2ccccc2)c1	none (no result: MCF10A rerep, RORg inh, SW480 rereplic, VP16 counter)
O=C(NCc1cccs1)c1csc([C@@H]2C[C@H](O)[C@@H](CO)O2)n1	none (no result: MCF10A rerep, RORg inh, SW480 rereplic, VP16 counter)
COC(=O)Cn1ncc(N2CC(C)OC(C)C2)c(Cl)c1=O (centres undefined)	none
O=C(Oc1ccc(/C=N/Nc2ccccc2)cc1)c1ccccc1	none
COC(=O)c1ccc(C(NC(=O)OCc2ccccc2)/C(F)=C/[C@@H](C)C(=O)NCc2nc3ccccc3s2)cc1 (some centres undefined)	none (no result: MCF10A rerep, SW480 rereplic, IL-1B inflam inh)
CCCCCc1cc(O)c2c(C)cc(=O)oc2c1	MCF10A rerep inconclusive, RORg inh 3.16µM, VP16 counter 11.2µM
Cc1cnc(NC(=O)C2CC(=O)N(c3cccc(Cl)c3)C2)s1 (centres undefined)	MCF10A rerep inconclusive, SW480 rereplic inconclusive
Cc1[nH]c2ccc(F)cc2c(=O)c1SC(F)(F)C(F)C(F)(F)F (centres undefined)	none

Bioassay records: PubChem, National Center for Advancing Translational Sciences (NCATS)
